Drawing on PubChem BioAssay, this text covers composite z-score and composite Z-score for 17 compounds.

In one experiment the target is Albumin (Bos taurus) (UniProt P02769). Put plainly: compounds binding labelled BSA control protein – biochemical, small-molecule microarray, Alexa647 label, 635/667 nm fluorescence, artefact control for SMM control protein annotation, profiling panel (AID 1118).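 Further: score merges 667 nm emission intensity and signal-to-noise per printed compound spot.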 Conditions: BSA-A647 binding, fluorescence 635 nm, higher = more signal.
A short description of experiment [1]: probe aXIP binding to arrayed compounds – biochemical, NeuroSMM set, 635/667 nm fluorescence, primary screen (AID 1119).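 Further: probe is the protein aXip251-270 applied at 1 µg/mL to compound-printed slides; binding of probe to printed compounds measured as 667 nm fluorescence plus signal to noise.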 Conditions: small-molecule microarray, higher = more signal, called active from +8 up or from −8 down.
The nature of experiment [2]: probe aNOTCH3 binding on compound microarray – biochemical, small-molecule microarray, 635/667 nm fluorescence, primary screen (AID 1120).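 Further: probe is a biotin-tagged antibody raised against NOTCH3 rather than NOTCH3 protein; score merges spot fluorescence near 667 nm with spot signal to noise.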 Conditions: higher = more signal.
Experiment [3] can be described thus: probe aNOTCH2 binding on compound microarray – biochemical, small-molecule microarray, 635/667 nm fluorescence, primary screen (AID 1121).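 Further: score merges feature fluorescence read at 667 nm with its signal to noise.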 The settings on record: higher = more signal.
The target in experiment [4] is Carbonic anhydrase 2 (Homo sapiens) (UniProt P00918). Put plainly: compounds binding carbonic anhydrase 2 – biochemical, small-molecule microarray, Alexa647-labelled CAII, profiling panel (AID 1122). Conditions: CAII-A647 binding fluorescence, higher = more signal.
A short description of experiment [5]: COS7 lysate on small-molecule microarray, probe aHis, 635 nm (AID 1123).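 Further: z-score combines 667nm fluorescence intensity with signal-to-noise per printed compound spot.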 The settings on record: COS7 cell lysate, fluorescence, higher = more signal.
A short description of experiment [6]: probe aLAP1 signal on lysate-treated microarray – cell lysate, small-molecule microarray, COS7 lysate, primary screen (AID 1124).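 Further: lysate comes from COS7 cells expressing LAP1 and is applied at 0.3 µg/mL; score merges spot fluorescence near 667 nm with signal-to-noise over triplicate slides.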 The settings on record: probe aLAP1, fluorescence, higher = more signal.
Another experiment relates to Sam68 (KHDRBS1). Put plainly: compounds binding KHDRBS1 protein – biochemical, small-molecule microarray, 635 nm fluorescence, primary screen (AID 1125).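 Further: score merges 667 nm channel intensity with signal to noise over triplicate slides.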 Conditions: higher = more signal.
Experiment [7] concerns Chordin-like protein 2 (CHRDL2). As to the kind of experiment: compounds binding chordin-like 2 – biochemical, small-molecule microarray, 635 nm fluorescence, primary screen (AID 1126).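 Further: printed compound slides probed with Chrdl2 protein at 4 µg/mL for 1 h at 4 C; score merges 667 nm emission intensity with signal to noise over three replicate slides.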 The settings on record: fluorescence 635 nm, higher = more signal.
In experiment [8] the target is Concanavalin-A (Canavalia ensiformis) (UniProt P02866). As to the kind of experiment: compounds binding concanavalin A lectin – biochemical, small-molecule microarray, Alexa647 label, 635 nm, artefact control for SMM control protein annotation, primary screen (AID 1127).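 Further: z combines 667 nm emission intensity with signal-to-noise across three replicate slides.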 The settings on record: ConA-A647 binding fluorescence, higher = more signal.

The structures appear in SMILES notation. Activity calls are given as the source filed them.

Sequence of Concanavalin-A (Canavalia ensiformis) (P02866 whole entry, looked up): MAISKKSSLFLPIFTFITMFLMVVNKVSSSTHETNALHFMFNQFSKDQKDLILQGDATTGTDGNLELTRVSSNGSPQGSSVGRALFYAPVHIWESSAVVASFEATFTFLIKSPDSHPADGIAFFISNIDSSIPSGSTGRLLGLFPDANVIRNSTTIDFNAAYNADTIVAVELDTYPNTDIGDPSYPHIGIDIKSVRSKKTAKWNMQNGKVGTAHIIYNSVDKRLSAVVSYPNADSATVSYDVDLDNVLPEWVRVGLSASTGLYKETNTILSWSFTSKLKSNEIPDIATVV
Sequence of Albumin (Bos taurus) (P02769 whole entry, looked up): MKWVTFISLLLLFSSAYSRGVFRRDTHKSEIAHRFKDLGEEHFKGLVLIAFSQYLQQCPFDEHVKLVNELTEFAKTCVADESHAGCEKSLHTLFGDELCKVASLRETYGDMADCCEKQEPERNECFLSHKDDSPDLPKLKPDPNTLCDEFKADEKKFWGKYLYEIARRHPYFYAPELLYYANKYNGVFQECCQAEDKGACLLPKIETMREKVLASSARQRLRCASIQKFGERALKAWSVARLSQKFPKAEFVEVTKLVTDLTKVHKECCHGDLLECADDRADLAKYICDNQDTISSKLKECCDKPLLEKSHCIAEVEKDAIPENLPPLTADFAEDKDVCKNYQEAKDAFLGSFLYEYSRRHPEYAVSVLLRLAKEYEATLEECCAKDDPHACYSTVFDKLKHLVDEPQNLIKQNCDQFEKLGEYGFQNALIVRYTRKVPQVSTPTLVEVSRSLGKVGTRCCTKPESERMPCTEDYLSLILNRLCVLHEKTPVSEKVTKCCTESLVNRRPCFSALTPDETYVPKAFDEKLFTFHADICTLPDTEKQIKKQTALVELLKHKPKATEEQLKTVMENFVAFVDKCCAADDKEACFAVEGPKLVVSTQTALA

Turning to `CC=CC(O)C1C=CC2C(=O)N(c3ccccc3)C(=O)C2N1Nc1ccc([N+](=O)[O-])cc1` (stereo not given), the composite z-score in the experiment with Albumin (Bos taurus) is 0.0015; in [2] it was -0.0044; in experiment [3] it was -0.123; in experiment [4], 0.661; in experiment [5], 0.657; in experiment [6], 0.865. Also, the results for the composite z-score (in the experiment on Sam68 (KHDRBS1); in experiment [7]; in [8]) were 0.729, 0.414 and 0.217, respectively. Also, the composite Z-score in experiment [1] is -0.127 (inactive).

As for `CCC[C@@H]1C[C@@]1(CCC)[C@@H](NP(=O)(c1ccccc1)c1ccccc1)c1ccc(Cl)cc1`, the composite z-score is -0.811 in the experiment with Albumin (Bos taurus); 0.0306 in [2]; -0.0166 in experiment [3]; -0.0589 in experiment [4]; 0.772 in experiment [5]; 0.38 in experiment [6]. Also, the composite z-score was 0.179 with Sam68 (KHDRBS1), 0.603 in experiment [7] and -0.765 in experiment [8]. The composite Z-score in experiment [1] was -1.49 (inactive).

Regarding `COC(=O)[C@@]1(Cc2ccccc2)[C@H]2c3cc(C(=O)N4CCCC4)n(C[C@H](O)CO)c3C[C@H]2CN1C(=O)c1ccccc1`, the composite z-score was found to be 0.659 with Albumin (Bos taurus); 0.152 in experiment [2]; 0.0837 in experiment [3]; 0.907 in experiment [4]; 1.79 in experiment [5]; 0.288 in experiment [6]. The composite z-score with Sam68 (KHDRBS1) was 0.18; in experiment [7], -1.34; in [8], -0.311. For the same compound, the composite Z-score in [1] was -0.164 (inactive).

`C[N+](C)(C)CCCC[C@@H]1NC(=O)[C@@H]2C[C@H](C(=O)O)[C@H](c3ccc(O)cc3)N2C1=O`: the composite z-score was 0.594 with Albumin (Bos taurus); -0.223 in [2]; -0.0798 in [3]; 0.381 in [4]; -0.555 in [5]; -0.534 in [6]. For the same compound, the composite z-score was -2.19 in the experiment on Sam68 (KHDRBS1), -0.827 in experiment [7] and 0.0317 in experiment [8]. In addition, the composite Z-score in [1] is -0.238 (inactive).

With `COc1ccc(C(O)C2C=CC3C(=O)N(Cc4ccccc4)C(=O)C3N2n2cnnc2)c2ccccc12` (stereo not given), the composite z-score in the experiment with Albumin (Bos taurus) was 0.626; in [2], -0.0238; in experiment [3] it was -0.125; in experiment [4] it was 0.783; in [5], 1.65; in experiment [6], 0.686. Also, the composite z-score in the experiment on Sam68 (KHDRBS1) is 1.01; in [7] it was -2.13; in experiment [8], 0.388. In addition, the composite Z-score in experiment [1] was 0.624 (inactive).

As for `[N-]=[N+]=Nc1ccccc1[C@H]1OC(c2ccc(OCCCO)cc2)=N[C@@]1(CCS(=O)(=O)c1ccccc1)C(=O)N1CCCCC1`, the composite z-score with Albumin (Bos taurus) was 0.949; in experiment [2], 0.355; in [3] it was -0.0439; in experiment [4], 0.647; in [5], 2.65; in experiment [6], 0.0866. The composite z-score is 1.3 in the experiment on Sam68 (KHDRBS1), -0.106 in experiment [7] and 1.19 in experiment [8]. In [1], the composite Z-score was -0.311 (inactive).

In the case of `CCCCC(=C=CC[C@@H](O)c1ccc(OCCO)cc1)C[C@@H](O)COCc1ccccc1`, the composite z-score in the experiment with Albumin (Bos taurus) is -0.28; in experiment [2], -0.182; in experiment [3] it was -0.145; in experiment [4] it was 0.868; in [5], 0.173; in [6], -0.268. The values for the composite z-score (in the experiment with Sam68 (KHDRBS1); in experiment [7]; in experiment [8]) were 0.61, 0.0396 and -0.382, respectively. In experiment [1], the composite Z-score is -0.114 (inactive).

Regarding `CCOC(=O)[C@@H]1[C@@H]2C(=O)N(CC)C(=O)[C@@H]2C[C@@H]1Sc1ccccc1`, the composite z-score is 0.663 with Albumin (Bos taurus); 0.191 in [2]; -0.0297 in [3]; 0.36 in [4]; 1.84 in experiment [5]; 0.68 in [6]. Moreover, the composite z-score with Sam68 (KHDRBS1) was 1.25; in experiment [7], -0.235; in experiment [8] it was 0.563. The composite Z-score in experiment [1] was -0.889 (inactive).

`C=CC[C@@H](OC(=O)Nc1ccc(OC)cc1)c1ccc(OCCO)cc1`: the composite z-score was 0.384 with Albumin (Bos taurus); -0.46 in experiment [2]; -0.0911 in [3]; 0.709 in experiment [4]; 0.31 in [5]; -0.347 in [6]. The composite z-score in the experiment with Sam68 (KHDRBS1) is -0.661; in experiment [7], -2; in experiment [8], -1.54. Further, the composite Z-score in experiment [1] is 0.166 (inactive).

`C=CCOC(=O)[C@H]1[C@@H]2C(=O)O[C@@H](c3ccccc3)[C@@H](c3ccccc3)N2[C@@H](c2ccc(OCCOC(=O)[C@H]3C[C@H]4C(=O)N[C@@H](CCCC[N+](C)(C)C)C(=O)N4[C@H]3c3cccc(OCCO)c3)cc2)[C@]12C(=O)Nc1ccc(I)cc12`: the composite z-score with Albumin (Bos taurus) is -0.0737; in experiment [2], -0.208; in experiment [3], -0.161; in [4], 0.108; in experiment [5], 0.365; in experiment [6], 0.072. Moreover, the composite z-score in the experiment with Sam68 (KHDRBS1) came out at 0.489; in [7], 0.578; in experiment [8], 1.13. In experiment [1], the composite Z-score was 0.197 (inactive).

In the case of `O=C(NC1CC1)[C@@H]1c2ccccc2C(=O)N(Cc2ccccc2)[C@H]1c1ccc(CO)cc1`, the composite z-score in the experiment with Albumin (Bos taurus) was 0.0082; in experiment [2], -0.272; in experiment [3] it was -0.127; in experiment [4], 0.698; in [5], 2.72; in [6], 1.36. Also, the composite z-score is 0.372 with Sam68 (KHDRBS1), -0.346 in experiment [7] and 0.38 in [8]. Besides, in experiment [1], the composite Z-score is 0.081 (inactive).

`O=c1cccc(-c2ccc(C(F)(F)F)cc2)o1`: the composite z-score in the experiment with Albumin (Bos taurus) is -0.309; in experiment [2], -0.122; in experiment [3], -0.11; in experiment [4] it was -0.14; in experiment [5], -0.89; in experiment [6], 0.0441. Also, the composite z-score is -1.03 with Sam68 (KHDRBS1), -0.291 in experiment [7] and -0.0038 in experiment [8]. Further, the composite Z-score in experiment [1] was -0.275 (inactive).

For `NC(=O)N1C(=O)C2C(C1=O)C1C=C(CCCO)C2C(c2cccs2)N1Cc1cc2c(cc1Br)OCO2` (stereo not given), the composite z-score with Albumin (Bos taurus) was 0.429; in experiment [2], -0.0328; in experiment [3] it was -0.12; in experiment [4], 0.757; in experiment [5], 1.04; in [6] it was -0.0752. The composite z-score is 0.234 in the experiment on Sam68 (KHDRBS1), -0.663 in experiment [7] and 0.827 in [8]. Also, in experiment [1], the composite Z-score is -0.483 (inactive).

For the compound `COc1ccc([Si](C)(C)[C@@H]2[C@@H](CC(=O)N3CCC[C@H]3CO)O[C@]3(C(=O)N(Cc4ccc(N5C(=O)c6cccc7cccc5c67)cc4)c4ccccc43)[C@H]2C)cc1`, the composite z-score with Albumin (Bos taurus) is -0.647; in experiment [2] it was 0.0996; in [3], -0.148; in [4] it was 0.447; in experiment [5], 1.77; in experiment [6], 0.323. For the same compound, the composite z-score in the experiment with Sam68 (KHDRBS1) turned out to be 1.29; in experiment [7], 1.3; in experiment [8], 0.892. The composite Z-score in experiment [1] was 0.296 (inactive).

As to `C=CC[C@]12N=C(c3ccc(OCCCO)cc3)O[C@H]1c1ccccc1N(C)C2=O`, the composite z-score was determined as 0.0095 with Albumin (Bos taurus); 0.336 in experiment [2]; 0.0424 in experiment [3]; 0.308 in experiment [4]; 2.73 in experiment [5]; 1.14 in experiment [6]. In addition, the composite z-score in the experiment with Sam68 (KHDRBS1) is 1.21; in [7] it was 0.76; in experiment [8] it was 0.989. Moreover, the composite Z-score in experiment [1] is 2.56 (inactive).

`COCCOC(=O)N1C(=O)[C@@]2(c3cc(C#CCC(C(=O)OC)C(=O)OC)ccc31)[C@H](c1ccc(OCCO)cc1)N1[C@H](c3ccccc3)[C@H](c3ccccc3)OC(=O)[C@H]1[C@@H]2C(=O)N1CCN(c2ncccn2)CC1`: the composite z-score is 0.758 with Albumin (Bos taurus); 0.196 in [2]; -0.14 in [3]; 0.35 in experiment [4]; 2.33 in [5]; 0.265 in experiment [6]. Also, the results for the composite z-score (in the experiment with Sam68 (KHDRBS1); in experiment [7]; in experiment [8]) were 1.29, 0.293 and 1.1, respectively. Also, the composite Z-score in experiment [1] is -0.341 (inactive).

As to `C=CCC(OC(C)=O)[C@@H]1[C@@H](N(Cc2ccc(-c3ccccc3)cc2)C(=O)c2cccc3ccccc23)c2cc(OCCCO)ccc2N1C(=O)Cc1ccc2ccccc2c1` (stereo not given in full), the composite z-score with Albumin (Bos taurus) was 0.413; in experiment [2], -0.0345; in experiment [3], -0.0891; in experiment [4], -0.0417; in experiment [5] it was 0.321; in [6] it was 0.194. The composite z-score in the experiment on Sam68 (KHDRBS1) was -0.35; in experiment [7] it was -0.133; in [8] it was -0.353. In addition, the composite Z-score in experiment [1] is -0.277 (inactive).
